From PubChem BioAssay (NCI)
The panel holds about 83,000 compounds, 20% with a hit somewhere; the sample as a whole holds those more often.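 Results are percent growth after 48 hours of single-concentration exposure. 100 means growth as in untreated cells, lower positive values show inhibition; negative values down to -100 show cell death.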 Values without a mark were called inactive. Active and inactive are the calls of the source. The calls were made as follows: active = growth percent below 10; inactive = the rest.

Each compound was assayed on MDA-MB-468 breast (assay: NCI-60 one-dose screen, 48 h (100 = growth as untreated, 0 = no growth, -100 = all killed)). Conditions: 10 µM unless noted.

| SMILES | growth |
| --- | --- |
| O=C(O)/C(=C\c1ccc(Cl)cc1)c1ccc(Cl)cc1 | 78.9% |
| c1cnc2[nH]cc(-c3csc(-c4cn(CCCN5CCOCC5)c5ccccc45)n3)c2c1 | 26.2% |
| NS(=O)(=O)c1ccc(-n2nc(-c3ccc(Br)cc3)ccc2=O)cc1 | 66% [100 µM] |
| COc1ccc2c(c1)c(-c1nc(-c3c[nH]c4ncccc34)cs1)cn2CCNC(=O)OC(C)(C)C | 20% |
| O=C(CSc1nc(-c2ccc(Cl)cc2)cn1-c1ccc(Cl)cc1)c1ccc(Br)cc1 | 81.3% |
| Cc1cc(N/N=C/c2nc(-c3ccccc3)oc2C)c2cc(Cl)ccc2n1 | -74.7% (active) |
| C=CCn1c(SCC(=O)Nc2ccc(C(=O)/C=C/c3cc(OC)c(OC)c(OC)c3)cc2)nnc1-c1cc(-c2ccc(S(C)(=O)=O)cc2)nc2ccccc12 | 88.8% |
| Cc1cc(C(NC(=O)CCCCCNc2cccc3c2C(=O)N(C2CCC(=O)NC2=O)C3=O)c2cccnc2)c(O)c2ncccc12 (stereo not given) | -8.72% (active) |
| O=C(c1nc2ccccc2[nH]1)C1C(c2ccc(Cl)cc2)C2CC3CCCC[C@H]3N2[C@@]12C(=O)Nc1cc(Cl)ccc12 (stereo not given in full) | 12.1% |
| N#CCCN1C/C(=C/c2ccccc2)C(=O)/C(=C/c2ccccc2)C1 | 11.7% |
| O=C1c2ccccc2C(c2ccccc2)C1c1ccccc1 (stereo not given) | 71.4% |
| COc1cccc(-c2nn(-c3ccccc3)cc2-c2ccnc(NCCCNC(=O)c3ccccc3)c2)c1 | 15.2% |
| O=C1c2c(c3c4cccnc4[nH]c3c3ccc4ccccc4c23)C(=O)N1CCN1CCOCC1 | 62.8% |
| COC(=O)[C@H](Cc1cn(C)cn1)NC(=O)[C@@H](NC(=O)Nc1cc(C(F)(F)F)cc(C(F)(F)F)c1)C(C)(C)C | -63.1% [100 µM] (active) |
| COc1cc2nc(Cl)nc(Nc3ccc(S(=O)(=O)Nc4nccs4)cc3)c2cc1OC | 102% |
| COc1cc(/C=C/c2cc(O)c(C(C)=O)c(O)c2)cc2c1O[C@]1(C)CC[C@@H](O)C(C)(C)[C@H]1C2 | 77.6% |
| NC(=O)OCCO | 113% |
| Cn1ccnc1C(=O)/C=C/c1ccc(NC(=O)c2ccc(F)cc2)cc1 | 11.8% |
| CCOC(=O)c1cnc2c(C)cc(C)cc2c1NCCCN(C)C | 16.5% |
| COC[C@@]1(C)CC[C@]2(C)CC[C@]3(C)C(=CC[C@@H]4[C@@]5(C)CCCNC(C)(C)[C@@H]5CC[C@]43C)C2C1 (stereo not given in full) | 50.9% |

| SMILES | growth |
| --- | --- |
| CC(=O)N1C/C(=C/c2ccc(Cl)cc2)C(=O)/C(=C/c2ccc(Cl)cc2)C1 | -80% (active) |
| Cc1ccc(CN2CCC(C(=O)Nc3ccc(-c4cc5ccccc5[nH]4)cc3)CC2)o1 | 5.26% (active) |
| COc1ccc(Cn2cc3c(c2-c2ccccc2)CCc2cnoc2-3)cc1OC | -9% (active) |
| O=C(Oc1ccc(Cl)cc1[N+](=O)[O-])Oc1ccc(Cl)cc1[N+](=O)[O-] | 114% |
| O=C(CN1CCN(C(=O)c2ccccc2)CC1)Nc1ccccc1SCc1ccccc1 | 56.4% |
| Nc1nc(-c2cccc3ccccc23)cc2ccccc12 | -4.35% (active) |
| C/C(=N\NC(=S)N1CCCCC1)c1ccccn1 | -27.4% (active) |
| COC(=O)Nc1nc2ccc(C(=O)c3ccc(F)cc3)cc2[nH]1 | 25.9% |
| CC(C)CC1NC(=O)C(CCCN)NC(=O)C(C(C)C)NC(=O)C2CCCN2C(=O)C(Cc2ccccc2)NC(=O)C(CC(C)C)NC(=O)C(CCCN)NC(=O)C(C(C)C)NC(=O)C2CCCN2C(=O)C(Cc2ccccc2)NC1=O (stereo not given) | -78.1% (active) |
| COc1ccc(C(=O)N2NC(=O)/C(=C/c3ccccc3F)N=C2c2ccccc2)cc1 | 105% |
| COc1cc([C@@H]2c3cc4c(cc3[C@H](O)[C@H]3COC(=O)[C@H]23)OCO4)cc(OC)c1OC | -17.5% (active) |
| CC(=O)N(CCCCCCN(C(C)=O)C(C)=O)C(C)=O | 99.2% [100 µM] |
| Cc1cc(C(C)(C)c2cc(C)c(O)c(CN(C)C)c2)cc(CN(C)C)c1O | 67.7% |
| COc1cccc(/C=C/C(=O)/C=C(/C=C/c2cccc(OC)c2OC)OB(F)F)c1OC | 52.7% |
| S=C(Cc1ccccc1)N1CCN(c2ccccc2Cl)CC1 | 101% |
| CC[C@H]1CCC/C=C/[C@@H]2C[C@H](O)C[C@H]2[C@H](O)/C=C/C(=O)O1 | -51.5% (active) |
| CCn1c(SCC(=O)Nc2cccc(C(=O)/C=C/c3ccccc3Cl)c2)nc2ccccc2c1=O | 76.7% |
| CC1CCCN(CCCCCOc2ccc3oc4ccccc4c(=O)c3c2)C1 (stereo not given) | 52.2% |
| COc1ccc(C2=NN(C(C)=O)C(c3cn(Cc4ccc(Cl)cc4)c4ccccc34)C2)cc1 (stereo not given) | 69.2% |
| N#Cc1c(N)n2c(nc1=Nc1ccc(Cl)cc1)sc1cc(Cl)ccc12 | 22.5% |
